The text below walks through data of the supplement of paper PMC12632987.

To fix the notation:
B1: usp_38_diff_out_18_30_435 (protein)
chain: EEEDEETQKFIDEELRKILAESTEELAREVRRRLPDSPEAREIAELLEEASRLIKEGTPEALKKALEKLERALELLKKNPQAPDRLLTATAGMIEVLKEL
B2: usp_38_diff_out_18_31_441 (protein)
chain: SLRERGREVAERAREAIRRLRELAERLLEAIKEGKREEAEELAKEMDEELVELGRAYQELRDLAREDPSLRPLLKEVEEEANEAIDLYNKAMEELFLFKS
B3: usp_38_diff_out_18_28_425 (protein)
chain: MREEVERRIAELEARADALIDRAEEVSTKAFLAYSEDPSSEELLKKNDELWDAVGAAAAAVREMRENRDDPEAVAREEERFREAAARAEALIKEIEKLIK
B4: usp_38_diff_out_18_28_413 (protein)
chain: MREENRKRIEEMEKKADELIDEANEVATEGYLKYADDPSNEELLKAIRELMDAVGEAAAAVREARENIDDPEKVEEEEKRFEEAYEKAKKKIKEVKELIK
B5: usp_38_diff_out_1_101_8 (protein)
chain: LEEELEKALKEFNETIEKAMEAWKEIAKIYKELGNEEKAEKAERQLAALESYKKEHTKFIEELKKEDLESALELAKLSLKNAKSILKEAEERLKKAKALK
B6: usp_38_diff_out_18_28_432 (protein)
chain: EEEEIKKLIEEAEKKMDELIDEYVKISTEGFLKINESDKGEELLEAINELADEVGKAAKAVNEMRKNRNDKEKVEEYLKKFEEAYKKAKEKIEEIKKLIE
B7: usp_38_diff_out_1_101_6 (protein)
chain: IEKELKKALEEFNKTLDETIKVYEEIEKLYKEMGNEEKAERAQRQRDALETYRKDTTAFIEELYKEDPESALELAKLALENAKTILKEAEKELKEVKAEK
B8: usp_38_diff_out_18_28_421 (protein)
chain: MREERRKRIEELEKEADELIDEYEKLAREAFLYYHENPEAEEVLEAARRLGDAVGKAAAAVNEMKENIDDEEKFEEYEEEFKRYKAEAKEYAEELKKLLA
B9: usp_38_diff_out_1_101_4 (protein)
chain: MEERLEKAKKEIEEALEEIIKIYEETAKAAKAAGDEALAERWKRFAEAMRTYRESLERTLEELREQDLESALAFAEAALEVTKSLLKEAKEEAEKAKKAL
B10: usp_38_diff_out_18_28_433 (protein)
chain: SLEANRALIAKYEAEADALIDEATKAATEGFLKYHENPDDEKLLEAINKLMDAVGKAAAAVRRMREHIHDPEAVAKYAKEFEKAKKEAEEKLKELKKLIK
B11: usp_38_diff_out_18_31_440 (protein)
chain: SLRERAERVREELERAAERMKRLAEELKEAIKAGDRERAERLMEEMDREMERLGRAYLELRDLAREDPSLRPLLKEAERRANEAVDAYTEAATAYHLFKA
B12: usp_38_diff_out_18_28_424 (protein)
chain: MAAEIQARIDAAKARADALIDEVEKVSTEAFLKYSEDPSMEELLEADRKLWDAAGTAAAAVRAMREHRDDPAAVDAELAVFEKAAAEAEKLIKEIKELIK
B13: usp_38_diff_out_18_28_429 (protein)
chain: SMEEIKKKIEEAEKEADALIDEANEVATQGFLAYHENPEKTELLEAVNELWDALGKAAQAVNDMRENKNNPEKVEKELKKFKEAAKAAKEKIAKIKELIA
B14: usp_38_diff_out_18_28_426 (protein)
chain: MLEENKKKIEKAKEEADKLIDEANKVATEGFLKYSENPENEELLKKINELWDAVGKAAQAVNDMRENIEDEEAVEKNLKKFEEAKKEAEKLIEELKKLIE
B15: usp_38_diff_out_1_101_7 (protein)
chain: LEEELKKALEEFNETIDKAIKVYEEIAKLYKKMGKEEKAEKAERQRKALETWREDSTAFIEELAKEDLESALELAKLALENAKTILKEAEEELKKVKAEE
B16: usp_38_diff_out_18_31_442 (protein)
chain: SVVEEAKRVAKEALEAIEKLKKTIDELKKAIGKDPKKAEELLKKARELLKKFSELYLRLRDLRRQAPEQIRPLLEELEKKADEAIDKYEEAETAYFLAKA
B17: usp_38_diff_out_18_28_428 (protein)
chain: SQEEIQKLIEENRKKTDELIDEANKVATEAYLAYHDNPEATELLEAVDKLWDALGKAAQAVNEMRENRDDPEKVKKEAAKFEEAAKKAEEYIKKIKELIA
B18: usp_38_diff_out_18_31_437 (protein)
chain: SLREEAERVAEEARRLAEELKEKSKELKEAIKKGDKEKAEKLMEEMERLKEELGRAYLRLRDLAREDPSNRPLLKEVTKEANEAVDEYTEAEEAYFLFKA
B19: usp_38_diff_out_18_30_436 (protein)
chain: SAEDEETERYIREALRKATAESLRELAERLERRLPDSPEAREIVALVREAARLLEEGTPEALAQAAALLRRALALLEADPRATDRELTALRGLLVVVEEL
B20: usp_38_diff_out_18_28_420 (protein)
chain: MKEERLKKLEELEKRADALIDEYNELATKGFLKYHDDPSATEVLEAVNKLSDAVGAAAAAVNAMKENIDNEEAFEAEYKKFEEEEAKAKEYAEELKKLIA
B21: usp_38_diff_out_1_101_12 (protein)
chain: LEAELAKAREAFRAAVAEVEAVLEEAEALAKAAGDAARAARWARQLAAVRAWRADLERTLEEIAAQDLESALELAKAALENAKTLLAEAKAELAAYKAKL
B22: usp_38_diff_out_18_30_434 (protein)
chain: EEEDEETEEYIRNKLLEFTAESTRDLAERVRRRLPDSPRAREIARLLEEASELLKKRTPEALEEAARLLERALELAEADPRATDRLLTSLRGLLTVVKEL
B23: usp_38_diff_out_18_28_419 (protein)
chain: MLEERQKKIEKLQKEADELIDKYTEAAEKGFLKYHEDPSAEEVLEAIKELSDHVGAAAAAVNEMKENIENEEKFEEELKKFKEHKKKALEALEKLKKLLA
B24: usp_38_diff_out_18_28_427 (protein)
chain: ALAANQATIEKARAEADKLIDESNKILTEAYLAYHEDPSSKELLEAAKKLSDALGKAAQAVNDMRAHRHDAAAVAKHAKEFEKAAKEAKKAIEEIKKLLK
B25: usp_38_diff_out_18_28_417 (protein)
chain: MLEERRERLKEMEKEADELIDKYNEAATKGFLYYHEHPEAEEVLEAVDKLSDAVGAAAAAVNEMRENIEDEEAFKKEEEKFKEYKKEAEKYLEELEKLIA
B26: usp_38_diff_out_18_28_416 (protein)
chain: MMKEIEEKIEKLEKEADELIDKATEAMTKGFLKINEDPNSEELIEAINKLSDAVGKAAHAVNLARRNKNNPEAVEKYEKEFEKAKKEAEKELKKLEELIK
B27: usp_38_diff_out_18_28_415 (protein)
chain: MLEENRKKIEEAKKEADELIDKANKVATEGFLKYSEDPSNEELLKAVNELLDYVGKAAAAVVEMRENINDPEAVEEQLKKFKEAKEKAEKAIEEVKKLIA
B28: usp_38_diff_out_18_28_431 (protein)
chain: AEAAIQAKIDAAEKEMDALIDEYVKVATEGFLALDESDKGEELEAAINELADAVGAAAAAVNEMRRNRDDPAAVDAQLAKFNAAKKKAKEKIKEIKKLLK
B29: usp_38_diff_out_18_28_422 (protein)
chain: SLAERRALIEELKKEADELIDEYTELATEAFLAYHENPDAEELLAAADALSDAVGAAAAAVREMREHLEDEAKVEAYTKEFKAQKKEAKEKAKELKKLLA
B30: usp_38_diff_out_1_101_11 (protein)
chain: LEAELAAARAEFDAAAADLLAAARAALAEVKALGDAAAAARFARYLAAYESFIADTRRTADEIAEQDKESAIEFLKAATENLRTLKEEVEAELARIKAKL
B31: usp_38_diff_out_18_28_414 (protein)
chain: MLEENKKKIEEMKKEADELIDKANEVMTQGYLAYADDPSNEELLKAIRELGDAVGAAAAAVREARENIENPEKVEKEKKKFEEAKKAAEEKIEEVKKLIA
B32: usp_38_diff_out_18_28_430 (protein)
chain: AEEEIKAKIEAAEKEMDKLIDEYVKVAEEAFLKLDESDKGEELEEAINKMADALGKAAAAVNEMRRNRDDPAAVEAELEKFKKAKKEAEEYIKKIKELLK

The test has as its target T1, USP38, Q8NB14.
T1 chain: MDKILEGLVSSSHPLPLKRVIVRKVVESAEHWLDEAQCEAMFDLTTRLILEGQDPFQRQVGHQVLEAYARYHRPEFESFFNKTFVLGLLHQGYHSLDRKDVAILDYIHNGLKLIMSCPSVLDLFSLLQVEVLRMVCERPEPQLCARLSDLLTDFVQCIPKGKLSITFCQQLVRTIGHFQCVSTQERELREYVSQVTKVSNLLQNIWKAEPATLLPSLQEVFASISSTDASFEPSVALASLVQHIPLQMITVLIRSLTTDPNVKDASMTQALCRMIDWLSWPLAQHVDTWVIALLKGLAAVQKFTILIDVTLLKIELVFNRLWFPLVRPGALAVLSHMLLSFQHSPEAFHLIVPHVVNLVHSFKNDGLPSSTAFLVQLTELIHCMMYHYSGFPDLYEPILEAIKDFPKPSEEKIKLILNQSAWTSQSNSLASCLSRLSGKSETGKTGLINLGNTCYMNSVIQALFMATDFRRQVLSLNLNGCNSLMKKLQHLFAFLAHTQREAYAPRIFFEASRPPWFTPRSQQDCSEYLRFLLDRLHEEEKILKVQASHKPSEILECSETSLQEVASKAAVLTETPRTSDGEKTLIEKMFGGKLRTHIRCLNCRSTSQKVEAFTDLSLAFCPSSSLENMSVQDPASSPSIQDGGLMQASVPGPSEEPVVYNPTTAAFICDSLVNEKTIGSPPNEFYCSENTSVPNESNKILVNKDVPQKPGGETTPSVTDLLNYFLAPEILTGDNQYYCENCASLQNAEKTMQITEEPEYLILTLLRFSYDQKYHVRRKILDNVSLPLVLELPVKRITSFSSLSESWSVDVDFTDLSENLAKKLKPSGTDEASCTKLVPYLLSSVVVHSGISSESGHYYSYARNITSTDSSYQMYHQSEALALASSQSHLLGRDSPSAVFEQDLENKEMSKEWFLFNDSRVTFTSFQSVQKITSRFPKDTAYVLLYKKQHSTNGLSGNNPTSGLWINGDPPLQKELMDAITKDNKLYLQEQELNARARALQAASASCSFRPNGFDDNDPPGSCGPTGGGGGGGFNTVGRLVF
The experiment in a line: median log2 fold change of GCK-ALFA target abundance (FLAG IP / Myc IP barcode read proportion) (log2 ratio); each designed protein is fused to an ALFA-tag nanobody in HEK293 cells to bring the named protein to FLAG-tagged glucokinase (GCK); Myc marks an untargeted standard; higher = target protein stabilised (more abundant). To be noted: target protein: 3xFLAG-MCP-GCK-ALFA reporter; HEK293 landing pad (RPLP). The method, boiled down:
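The readout is target abundance, the per-binder median log2 ratio of FLAG to Myc barcode read proportions. It came from HEK293 landing-pad cells carrying a recombined ALFA-nanobody-fused binder library, induced with 2 μg mL^−1 doxycycline and transfected with a plasmid for a FLAG-tagged target and a Myc-tagged standard. After 48 h, lysates were immunoprecipitated with anti-FLAG and anti-Myc, and circular RNA barcodes were reverse transcribed, amplified and sequenced. Each barcode needed a proportion of at least 10^−7 in both replicates and each binder at least 3 barcodes per replicate, a pseudocount of 10^−6 was added, and the replicates were pooled.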
Turning to B1, the “median log2 fold change” value was 0.231. As for B2, the figure is -0.642. Regarding B3, the “median log2 fold change” value is -0.0591. Regarding B4, the “median log2 fold change” value was -0.0716.

Consider B5, for which the “median log2 fold change” value was found to be 0.118. Turning to B6, the “median log2 fold change” value is -0.257. Consider B7, for which the “median log2 fold change” value is -0.129.

Take B8: the “median log2 fold change” value is -0.848.

For B9, the “median log2 fold change” value is -0.644. With B10, the “median log2 fold change” value is 0.116. B11: the “median log2 fold change” value is -0.671. Consider B12, for which the “median log2 fold change” value is 0.0788. B13: the “median log2 fold change” value is -0.434. Regarding B14, the “median log2 fold change” value was 0.0382. As for B15, the figure is -0.366; as for B16, -0.788; as for B17, 0.0104.

With B18, the “median log2 fold change” value is -1.39.

B19: the “median log2 fold change” value was 0.0576. For B20, the “median log2 fold change” value worked out at 0.326. As to B21, the “median log2 fold change” value was -0.00433. B22: the “median log2 fold change” value is -0.134. In the case of B23, the “median log2 fold change” value stood at 0.0382. As for B24, the figure is -0.128.

B25: the “median log2 fold change” value is -0.307.

As to B26, the “median log2 fold change” value was -0.28.

In the case of B27, the “median log2 fold change” value stood at 0.333. As to B28, the “median log2 fold change” value was -0.437. As for B29, the figure is -0.0738; as for B30, -0.315; as for B31, 0.143. As for B32, the figure is -0.244.
